# Measured values: the supplement of paper PMC12067926
# A number with no mark means an inactive call.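 How the source made its calls: active = growth AUC significantly below the DMSO wells by Dunnett test; inactive = the rest.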
# Columns and labels:
# Assay in all cases: relative growth (AUC of 72 h growth curve relative to DMSO control, dAUC) (ratio); higher = more growth (less inhibition), active = hit call of the paper
# Settings in all cases: 20 µM
# [1] = tested on: Aeromonas 1 (Aeromonas sp. AE235)
# In short: (§1)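 Isolates from Icelandic stream sediments and Silwood Park soil, along with whole sediment communities, were grown in Luria–Bertani medium to carrying capacity and diluted 1:100 into 96-well plates with each chemical at 20 µM (1% DMSO). A600 was measured hourly for 72 h, and values were averaged over three biological replicates. Relative growth (dAUC) is the spline-integrated growth-curve area over the mean of the DMSO controls.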
# [2] = tested on: Aeromonas 2 (Aeromonas sobria)
# In short: as §1
# [3] = tested on: Aeromonas 3 (Aeromonas popoffii)
# In short: as §1
# [4] = tested on: Argrobacterium 1 (Agrobacterium sp.)
# In short: as §1
# [5] = tested on: Arthrobacter 1 (Arthrobacter humicola)
# In short: as §1
# [6] = tested on: Arthrobacter 2 (Arthrobacter humicola)
# In short: as §1
# [7] = tested on: Arthrobacter 3 (Arthrobacter sp.)
# In short: as §1
# Community 10 = tested on: Community 10
# In short: as §1
# Community 4 = tested on: Community 4
# In short: as §1
# Community 6 = tested on: Community 6
# In short: as §1
# Community 7 = tested on: Community 7
# In short: as §1
# Community 8 = tested on: Community 8
# In short: as §1
# Community 9 = tested on: Community 9
# In short: as §1
# [8] = tested on: Flavobacterium 1 (Flavobacterium glaciei)
# In short: as §1
# [9] = tested on: Flavobacterium 2 (Flavobacterium succinicans)
# In short: as §1
# [10] = tested on: Hymenobacter 1 (Hymenobacter glaciei)
# In short: as §1
# [11] = tested on: Microbacterium 1 (Microbacterium arborescens)
# In short: as §1
# [12] = tested on: Neobacillus 1 (Neobacillus soli)
# In short: as §1
# [13] = tested on: Oryzobacter 1 (Oryzobacter terrae)
# In short: as §1
# [14] = tested on: Paenibacillus 1 (Paenibacillus castaneae)
# In short: as §1
SMILES,relative growth [1],relative growth [2],relative growth [3],relative growth [4],relative growth [5],relative growth [6],relative growth [7],relative growth (Community 10),relative growth (Community 4),relative growth (Community 6),relative growth (Community 7),relative growth (Community 8),relative growth (Community 9),relative growth [8],relative growth [9],relative growth [10],relative growth [11],relative growth [12],relative growth [13],relative growth [14]
Cc1c(COC(=O)[C@@H]2[C@H](/C=C(\Cl)C(F)(F)F)C2(C)C)cccc1-c1ccccc1 (racemic),0.988,0.992,1.05,1.06,1.17,0.833,0.786,0.993,0.998,1.05,1.06,1.1,0.947,0.869,1,1.06,1.05,0.943,1.07,0.975
CCCN(CCC)C(=O)SCc1ccccc1,1.03,1.02,1,1.04,1.05,0.932,1.02,0.888,0.997,0.996,1.01,1.08,1.03,0.979,0.952,1.15,1.05,1.02,1.08,1.01
Cc1cc(C2CC2)nc(Nc2ccccc2)n1,1.01,0.948,1.05,0.93,0.989,0.898,0.542 (active),0.995,0.978,1,0.89,1.05,0.939,0.951,0.86,1.1,1.05,0.946,1.04,0.619 (active)
COP(=S)(OC)SCN1C(=O)c2ccccc2C1=O,1.02,1.03,1.01,0.987,0.962,0.748,1.09,1,1.02,1.03,1.04,1.02,1.04,0.982,0.975,1.02,0.992,1.03,0.954,1.06
CNC(=O)Oc1cccc2ccccc12,0.941,0.918,0.921,1.09,0.924,1.07,1.14,0.847,0.976,1.01,0.845,1.06,0.967,1.09,1.01,1.03,1.02,1.04,0.972,1
CCCC1COC(Cn2cncn2)(c2ccc(Cl)cc2Cl)O1 (configuration not stated),0.966,0.949,0.971,0.999,0.991,0.797,0.751,,0.89,0.917,1.08,1,0.862,0.937,0.856,0.937,1.01,0.88,1.1,0.935
COP(=O)(OC)OC=C(Cl)Cl,0.937,0.977,0.972,0.977,0.856,0.86,0.916,,0.961,0.961,1.09,0.997,0.964,1.01,0.965,0.909,0.975,0.893,0.94,0.984
CC(Oc1ccc(Oc2nc3ccc(Cl)cc3o2)cc1)C(=O)O (configuration not stated),1.02,1.01,1.04,1.01,1.08,0.93,1.01,1.15,0.991,1.07,1.01,1.01,1.07,0.971,1.09,1.05,0.986,1.05,0.998,1.11
OC(Cn1cncn1)(c1ccc(F)cc1)c1ccccc1F (configuration not stated),0.996,1.04,1.01,1.02,0.835,1.11,1.04,1.09,1.08,1.07,0.819,1.04,1.08,1.12,1.07,1.13,0.996,1.08,1.05,1.05
Cc1cc(C(C#N)c2ccc(Cl)cc2)c(Cl)cc1NC(=O)c1cc(I)cc(I)c1O (configuration not stated),0.979,0.788 (active),0.96,0.833,0.0129 (active),0.011 (active),0.0114 (active),0.677,0.631 (active),0.454 (active),0.817,0.725,0.394 (active),0.0126 (active),0.794 (active),0.00496 (active),0.99,0.729 (active),0.00516 (active),0.325 (active)
CSc1nnc(C(C)(C)C)c(=O)n1N,0.969,1.01,1.04,0.991,0.948,1.06,0.961,1.03,1.08,1.02,1,1.04,1.05,1.03,1.02,1.04,1,1.02,1.03,1.02
Cc1cc(C)c(C2=C(OC(=O)CC(C)(C)C)C3(CCCC3)OC2=O)c(C)c1,1.09,0.978,1.05,1.11,0.927,0.864,0.789,0.848,1.19,0.917,0.932,1.08,1.03,0.346 (active),0.981,0.896,1.02,1.01,1.16,0.994
CCc1cnc(C2=NC(C)(C(C)C)C(=O)N2)c(C(=O)O)c1 (configuration not stated),0.969,0.981,1,0.95,0.895,0.959,0.932,1.1,1.03,1.04,1.05,1.03,0.98,0.988,1.03,1.09,1.04,1.01,0.96,1.02
CCCCOC(=O)[C@H](C)Oc1ccc(Oc2ccc(C#N)cc2F)cc1,1.04,1.07,1.05,1.11,1.11,0.875,0.882,0.88,1.03,1.03,1.07,0.995,1.06,1.13,0.955,1.03,1.04,1.03,1.06,1.1
CC[C@H]1CCC[C@H](O[C@H]2CC[C@H](N(C)C)[C@@H](C)O2)[C@@H](C)C(=O)C2=C[C@@H]3[C@@H](C=C(C)[C@@H]4C[C@@H](O[C@@H]5O[C@@H](C)[C@H](OC)[C@@H](OC)[C@H]5OC)C[C@@H]34)[C@@H]2CC(=O)O1.CC[C@H]1CCC[C@H](O[C@H]2CC[C@H](N(C)C)[C@@H](C)O2)[C@@H](C)C(=O)C2=C[C@H]3[C@@H]4C[C@H](O[C@@H]5O[C@@H](C)[C@H](OC)[C@@H](OC)[C@H]5OC)C[C@H]4C=C[C@H]3C2CC(=O)O1,0.972,0.977,0.979,1.08,0.832,0.89,0.999,,0.855,0.699,1.36,0.95,0.711,0.859,0.951,1.06,0.985,0.965,1.14,0.832
